Our source for the AC50 and activity, negative = inhibition values is PubChem BioAssay AID1851 (National Center for Advancing Translational Sciences (NCATS), 2009).

The AC50 is the concentration giving half of the maximal activity seen.

Structures are written as SMILES. Hit rate of the full screen: of about 16,000 compounds, about 5,700 (36%) were called active. Another 24% or so got no clear call; they are omitted. The list shows a part of the results. Values without a mark were called inactive. Calls follow the shape of the dose curve; as a rule, active = well fitted curve in the direction sought with a large enough effect; inconclusive = small, poorly fitted or top-dose-only effect, or effect the other way; inactive = no such curve, though single readings can be large or run the other way.
% is scaled to controls: 0 for no effect and ±100 for the full control effect.

The target of the assay is Cytochrome P450 1A2 (Homo sapiens) (UniProt P05177). Briefly: Cytochrome panel assay with activity outcomes. Particulars: recombinant CYP, pro-luciferin dealkylation, luminescence, p450-cyp1a2; series mostly up to 57.1 µM.
Chain of Cytochrome P450 1A2 (Homo sapiens) (P05177 whole entry, looked up): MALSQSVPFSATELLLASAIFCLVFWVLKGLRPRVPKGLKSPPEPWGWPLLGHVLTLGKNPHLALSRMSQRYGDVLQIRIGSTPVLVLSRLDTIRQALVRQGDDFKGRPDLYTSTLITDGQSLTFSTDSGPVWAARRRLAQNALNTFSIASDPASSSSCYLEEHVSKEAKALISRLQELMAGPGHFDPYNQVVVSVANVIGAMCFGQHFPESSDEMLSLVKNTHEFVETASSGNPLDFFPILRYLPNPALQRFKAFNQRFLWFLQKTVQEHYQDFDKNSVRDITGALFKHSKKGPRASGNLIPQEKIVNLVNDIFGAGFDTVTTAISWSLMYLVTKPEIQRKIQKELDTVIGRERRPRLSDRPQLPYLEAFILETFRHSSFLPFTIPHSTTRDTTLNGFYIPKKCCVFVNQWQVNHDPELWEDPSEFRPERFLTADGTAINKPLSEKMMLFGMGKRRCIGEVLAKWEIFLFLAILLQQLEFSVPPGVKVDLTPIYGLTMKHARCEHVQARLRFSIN
Turning to `COCCNc1nc(-c2c(C)noc2C)nc2ccccc12`, the AC50 was 126 nM (active). For the molecule `COc1ccc2cc3cc(C(=O)NCc4ccccn4)oc3nc2c1`, the AC50 is 1000 nM (active). Same read-out and setting: with `CS(=O)(=O)N1CCN(c2ccc(C(=O)NC3C4CC5CC(C4)CC3C5)cc2[N+](=O)[O-])CC1` (configuration not stated) the entry was “inactive”; with `CCOC(=O)Cc1csc(NS(=O)(=O)c2ccccc2)n1`, “inactive”; with `COCCNc1nc(-c2ccc(N(C)C)cc2)nc2ccccc12`, 631 nM (active). With `CC(=O)NCCNc1nc(-c2ccc(N(C)C)cc2)nc2ccccc12`, the half-maximal activity concentration (AC50) is 3160 nM (active). Still for that read-out and setting: in the case of `O=C(Cc1ccc(Cl)cc1)N1CCN(C(=O)c2ccco2)CC1` it was “inactive”; in that of `COc1cc2c(CCNC(C)=O)c[nH]c2cc1Cl`, 126 nM (active). Turning to `O=c1oc2cc(Oc3c([N+](=O)[O-])cc(C(F)(F)F)cc3[N+](=O)[O-])ccc2c2c1CCCC2`, the AC50 was 3160 nM (active). Same read-out and setting: with `CC(=O)N[C@@H](C(=O)O)C(C)(C)SN=O` the entry was “inactive”; with `Cc1cc(OCCNCCO)cc(C)c1Cl`, 2000 nM (active); with `COc1cc2c(cc1OC)-c1cc3ccc(OC)c(OC)c3c[n+]1CC2`, “inactive”. With `O=C(O)[C@@H](c1ccccc1)[C@@H](C(=O)O)c1ccccc1`, the activity, negative = inhibition is -12% [at 2.29 µM].

With `C[C@H]1[C@H](C)OC(=O)C[C@H](O)C[C@H](O)C[C@H](O)CC[C@H](O)[C@H](O)CC(=O)C[C@H](O)[C@H](C(=O)O)[C@H](O)C[C@H](O[C@@H]2O[C@@H](C)[C@H](O)[C@@H](N)[C@@H]2O)C=CC=CC=CC=CCCC=CC=C[C@@](C)(O)[C@H]1O`, the activity, negative = inhibition is 12.4% [at 11.4 µM]. For `N#Cc1nc(-c2cccs2)oc1NCc1ccccc1`, the concentration at half-maximal activity (AC50) is 1120 nM (active). On the same count and under the same terms, with `COc1ccc(/C=C/C(=O)Oc2cccc(/C=N/NC(=O)COc3c(C)cccc3C)c2)cc1` the entry was “inactive”.

Take `Cc1cccc(C)c1NC(=O)CS(=O)CC(=O)Nc1ccc(F)cc1F` (configuration not stated): the AC50 result is “inactive”. On the same count and under the same terms, in the case of `COc1ccc(-n2c(=S)[nH]c3cc(C(=O)NCCCN4CCCC4=O)ccc3c2=O)cc1` it was 25100 nM (active). As for `Cc1ccccc1-c1cncnc1Nc1ccc(F)cc1`, the AC50 is 10000 nM (active). The same measure, in the same setting: in the case of `Cc1ccc2c(c1)N[C@H](c1ccc(C(=O)O)cc1)c1cccn1-2` it was 794 nM (active); in that of `CCc1ccc(OCC(=O)NNC(=O)CSc2ncnc3sc(C)c(C)c23)cc1`, “inactive”. In the case of `O=c1c(-c2cc(F)cc(F)c2)nc2cnc(N3CCNCC3)nc2n1C1CC1`, the concentration at half-maximal activity (AC50) was 3160 nM (active). Same read-out and setting: with `COCCn1c(=O)c(CCc2ccccc2)nc2cnc(Oc3ccc(OC)cc3)nc21` the figure was 15800 nM (active); with `CC1(C)CC(O)CC(C)(C)N1CC(O)COCCOc1ccc(Br)cc1` (configuration not stated), “inactive”. On to `Clc1ccc2c(NCCNC3CCCCC3)ccnc2c1`, for which the activity, negative = inhibition was -10.2% [at 2.29 µM].

Consider `Cc1ccccc1C(=O)NC(=S)NCC(=O)c1ccccc1`, for which the AC50 was 10000 nM (active). Turning to `O=c1[nH]n(-c2cccc(Cl)c2)c2ncccc12`, the AC50 is 5010 nM (active). Regarding `O=C(O)c1cc2c(cc1S(=O)(=O)O)[C@H]1[C@@H]([C@H]3[C@H]2[C@@]2(Cl)C(Cl)=C(Cl)[C@]3(Cl)C2(Cl)Cl)[C@]2(Cl)C(Cl)=C(Cl)[C@@]1(Cl)C2(Cl)Cl`, the activity, negative = inhibition was -14.5% [at 11.4 µM]. As to `COc1ccc(NC(=O)CSc2nnc(CNC(=O)c3ccco3)n2-c2ccccc2OC)cc1`, the AC50 result was “inactive”. Same read-out and setting: with `O=C(NNC(=O)c1cc2cc3ccccc3nc2s1)c1cccc(C(F)(F)F)c1` the entry was “inactive”. The same measure, in the same setting: with `CC(C)c1cccc2nc3c(c(C(C)(C)C)c12)Cn1c-3cccc1=O` the figure was 12600 nM (active); with `Cc1ccc(CN2C(=O)CCC2C(=O)NCc2cccnc2)cc1` (configuration not stated), “inactive”.

For the molecule `Cc1ccc(-n2c3c(c(=O)[nH]c2=O)C(C(F)(F)F)(C(F)(F)F)NC(=O)N3)cc1`, the AC50 entry was “inactive”. Same read-out and setting: with `CC(=O)NN1C(=O)c2ccc(Oc3ccc([N+](=O)[O-])cc3)cc2C1=O` the entry was “inactive”.

Regarding `Cc1cc(C)cc(C(=O)N(NC(=O)Nc2ccc(Cl)cc2)C(C)(C)C)c1`, the AC50 result is “inactive”. As to `O=C1C=C(Nc2nc(C(=O)O)cc(=O)[nH]2)c2ccccc2C1=O`, the activity, negative = inhibition is -15.8% [at 2.29 µM]. On to `N/N=C1/c2ccccc2N[C@H]1OC(=O)Nc1ccccc1`, for which the AC50 is 501 nM (active). `O=C(O)c1cccc2cccc(-c3cccc4cccc(C(=O)O)c34)c12`: the activity, negative = inhibition is -12.3% [at 2.29 µM]. The same measure, in the same setting: in the case of `C[C@@H]1CN2[C@H](c3ccc(Br)cc3)[C@H](C)CC[C@H]2C(=O)O1` it was -6.13% [at 11.4 µM].

Take `FC(F)(F)c1ccc(N2CCOCC2)c(Nc2nc3ccccc3n3cnnc23)c1`: the AC50 was 6310 nM (active).

For the molecule `C=CCNc1nc(-c2ccc(Cl)cc2)cs1`, the AC50 is 2240 nM (active). Take `CN(C)Cc1ccccc1-c1nc(NCc2cccs2)c2ccccc2n1`: the half-maximal activity concentration (AC50) was 1000 nM (active). On the same count and under the same terms, in the case of `N#Cc1ccccc1-c1ccc2ncnc(NCCN3CCOCC3)c2c1` it was 10000 nM (active); in that of `CCNc1ncc2nc(CCc3ccccc3)c(=O)n(CCOC)c2n1`, 2000 nM (active). Take `CC(=O)OC[C@H]1O[C@@H](O/N=C(\C)CCC(=O)OC[C@@H]2O[C@H](C#Cc3ccccc3)C=C[C@@H]2Oc2ccc(C)cc2)[C@H](OC(C)=O)[C@@H](OC(C)=O)[C@H]1OC(C)=O`: the activity, negative = inhibition is -5.25% [at 11.4 µM]. In the case of `NC(N)=Nc1ccc(-c2ccc(N=C(N)N)cc2)cc1`, the activity, negative = inhibition is -1.39% [at 11.4 µM].

In the case of `CC1(C)Cc2c(sc3nc(-c4ccccc4)n(N)c(=O)c23)CO1`, the half-maximal activity concentration (AC50) was 7080 nM (active).

As to `COc1ccccc1C1=NOC(COC(=O)c2ccc3ccccc3n2)C1` (configuration not stated), the AC50 was 14100 nM (active). With `CC(=O)OC[C@H]1O[C@@H](O/N=C(\C)CCN2CCc3nc(-c4ccccc4)c(-c4ccccc4)cc3C2)[C@H](OC(C)=O)[C@@H](OC(C)=O)[C@H]1OC(C)=O`, the activity, negative = inhibition was -0.893% [at 11.4 µM]. With `CNc1nc(-c2ccoc2)nc2ccccc12`, the concentration at half-maximal activity (AC50) is 398 nM (active). The same measure, in the same setting: with `COc1ccc(S(=O)(=O)N2CCN(CC(=O)Nc3cc(OC)cc(OC)c3)CC2)cc1` the figure was 22400 nM (active); with `N#Cc1cccc(-c2nc3cnc(N4CCOCC4)nc3n(C3CC3)c2=O)c1`, 2510 nM (active); with `COC(=O)N1CCC2(CC1)CN(c1ccccn1)C2`, “inactive”. On to `Clc1ccc(Cn2c(CN3CCCC3)nc3ccccc32)cc1`, for which the concentration at half-maximal activity (AC50) was 10000 nM (active). Still for that read-out and setting: with `C(/C=C\c1ccccc1)=Nc1ccc2c(c1)Cc1ccccc1-2` the figure was 398 nM (active). As to `CCN1CCC[C@H]1CNC(=O)c1c(OC)ccc(Br)c1OC`, the AC50 result was “inactive”. Take `COc1ccc(Oc2ncc3nc(-c4ccc(Cl)cc4)c(=O)n(C)c3n2)cc1`: the half-maximal activity concentration (AC50) is 631 nM (active). On the same count and under the same terms, in the case of `CN(Cc1ccco1)c1cc(-c2ccc3c(c2)OCO3)ncn1` it was 501 nM (active); in that of `COCCNC(=O)COC(=O)/C=C/c1cnc2ccccc2n1`, 7080 nM (active); in that of `O=C1NCCc2c1[nH]c1ccccc21`, 2820 nM (active). On the same count and under the same terms, in the case of `C/C(=C\C(=O)c1ccc(Br)cc1)NCc1ccc2c(c1)OCO2` it was 1410 nM (active). The same measure, in the same setting: with `COc1cccc(/C(O)=C2/C(=O)C(=O)N(c3cc(C)on3)C2c2cccs2)c1` (configuration not stated) the entry was “inactive”; with `CC(C)(C)NC[C@H](O)COc1cccc2[nH]c(=O)[nH]c12`, “inactive”. Consider `C[C@@H](C(=O)O)[C@H]1C[C@]1(C)[C@H](NC(=O)OCc1ccccc1)c1ccccc1`, for which the AC50 result is “inactive”. As for `CCOC(=O)c1c(C)[nH]c(C(=O)OCC(=O)NC2CCS(=O)(=O)C2)c1C` (configuration not stated), the AC50 was 12600 nM (active). Same read-out and setting: in the case of `Cn1c(SCc2nc3ccccc3n2CCO)nc2ccccc21` it was 10000 nM (active). As to `O=C(CCCN1C(=O)C2C3C=CC(C3)C2C1=O)N1CCN(c2ccccc2)CC1` (configuration not stated), the AC50 entry was “inactive”. On the same count and under the same terms, with `C[C@H]1CN(S(=O)(=O)c2cccc3cnccc23)CCN1` the entry was “inactive”. Same read-out and setting: with `COc1ccccc1-c1cncnc1NCc1cccs1` the figure was 3160 nM (active); with `COC(=O)c1ccc(C(NC(=O)c2ccco2)[C@]2(C)C[C@H]2C2CCCCC2)cc1` (some centres not stated), “inactive”.

As for `COC(=O)C(NC(=O)c1ccc(F)cc1)(Nc1ncc(S(=O)(=O)c2ccc([N+](=O)[O-])cc2)s1)C(F)(F)F` (configuration not stated), the AC50 result was “inactive”.

In the case of `O=C(COc1cccc2ccccc12)NNC(=O)c1cccs1`, the concentration at half-maximal activity (AC50) is 8910 nM (active). Still for that read-out and setting: with `N=c1nc(N2CCCCC2)cc(N)n1O` the entry was “inactive”; with `CC(C(=O)NCc1ccc2c(c1)OCO2)N1c2cccc3cccc(c23)S1(=O)=O` (configuration not stated), 1780 nM (active). As for `Cc1nc2ccccc2n1CC(=O)N/N=C\c1ccccn1`, the AC50 entry was “inactive”.

On to `O=C1CCC(c2ccccc2)(c2ccccc2)CC1`, for which the activity, negative = inhibition is -13.3% [at 11.4 µM]. As to `CN(C)S(=O)(=O)c1ccc(NC(=O)c2cc(F)c(F)cc2Cl)cc1`, the AC50 entry was “inactive”.

As to `COCc1nc2c([nH]1)c(=O)n(C)c(=O)n2CC(C)C`, the AC50 is 12600 nM (active). Still for that read-out and setting: with `CN(C)Cc1ccccc1-c1nc(NC2CC2)c2ccccc2n1` the figure was 5010 nM (active); with `Clc1ccc(-c2csc(N3CCC(c4ccccc4)C3)n2)cc1` (configuration not stated), 3550 nM (active). Turning to `CC(=O)OC[C@@H]1O[C@H](CCO/N=C\[C@@H](C)[C@H](OCc2ccccc2)C(C)C)C=C[C@@H]1OC(C)=O`, the activity, negative = inhibition is 9.09% [at 11.4 µM]. `COC(=O)N1CCC2(CC1)CN(c1ccccc1)C2`: the AC50 entry is “inactive”. Consider `CC(C)(C)NCC[C@@H](O)c1cc(C(F)(F)F)nc2c(C(F)(F)F)cccc12`, for which the activity, negative = inhibition was -9.91% [at 2.29 µM].

For the molecule `CCCC(=O)N1c2ccccc2C(N(C(C)=O)c2ccccc2)CC1C` (configuration not stated), the AC50 result is “inactive”. Turning to `CC(C)NCC[C@@H](O)c1cc2ccccc2o1`, the activity, negative = inhibition was -2.1% [at 2.29 µM]. Consider `CC[C@H]1C2=C3C(CC[C@H]4C(OCc5ccc(F)cc5C(F)(F)F)OC[C@](C)([C@@H]34)N(C(=O)OC(C)(C)C)C2)C(COC(C)=O)C1COC(C)=O` (some centres not stated), for which the AC50 result was “inactive”. The same measure, in the same setting: in the case of `Cc1cnc(CNc2nc(-c3ccccc3C(F)(F)F)nc3ccccc23)cn1` it was 12600 nM (active); in that of `CCOC(=O)N1CCN(S(=O)(=O)c2ccc3[nH]cc(C(=O)O)c(=O)c3c2)CC1`, “inactive”. Same read-out and setting: in the case of `COc1ccccc1CCn1c(=O)c(-c2ccc(F)cc2)nc2cncnc21` it was 1000 nM (active). Still for that read-out and setting: with `O=C(Nc1nnc(CCS(=O)(=O)c2ccc(Br)cc2)s1)c1ccc([N+](=O)[O-])cc1` the entry was “inactive”.

With `COc1cccc(OCc2nnc(SCC(=O)NCc3ccco3)n2C)c1`, the AC50 entry is “inactive”.

Regarding `CC(=O)N(O)CCCCCNC(=O)CCC(=O)N(O)CCCCCNC(=O)CCC(=O)N(O)CCCCCN`, the activity, negative = inhibition was -5.91% [at 25.6 µM].

`CCOc1ccc(NC(=O)CSc2nc(C)c3c(c2C#N)CCCC3)cc1`: the half-maximal activity concentration (AC50) was 2000 nM (active). Still for that read-out and setting: in the case of `CCN(c1ccccc1)S(=O)(=O)c1ccc(NC(=S)NC(=O)c2cccs2)cc1` it was “inactive”; in that of `COc1ccc(C2c3c(ncn(CCN4CCOCC4)c3=N)Oc3ccc4ccccc4c32)cc1OC` (configuration not stated), “inactive”; in that of `COc1ccc(CNCCC(c2ccc(OC(C)C)cc2)C(C)C)cc1OC` (configuration not stated), “inactive”.

As for `CS(=O)(=O)N(Cc1cc2ccccc2[nH]c1=O)C1CCCCC1`, the AC50 result was “inactive”.

In the case of `CCOc1cc(C)c(S(=O)(=O)Nc2ccc3cn[nH]c3c2)cc1C`, the AC50 was 178 nM (active). Regarding `COc1ccc(OCCn2c(C)c(/C=N/n3cnnc3)c3ccccc32)cc1`, the concentration at half-maximal activity (AC50) was 398 nM (active). For `CCn1ccnc1C[C@@H]1COc2ccccc2O1`, the AC50 was 15800 nM (active). The same measure, in the same setting: with `S=C1N[C@H](c2ccccc2)N[C@H](c2ccccc2)S1` the figure was 3160 nM (active); with `COc1ccc(Cl)cc1N=Nc1ncc[nH]1`, 631 nM (active).
